# The whole screen tested about 66,000 compounds, of which about 960 (1.5%) showed an effect of 50% or more. For the sample, strong results were picked, then their nearest neighbours and some compounds at random.
# Tested on: Trypanosoma brucei
# Test: Trypanosoma brucei 72 hour study
# Format: functional, organism-based
# Design: scale not given: in the data most compounds retested in dose-response had high values
structure (smiles),measurement,setting,value
Cl.c1cn(-c2cncc(C3CCNCC3)n2)cn1,Percent Effect,"30.3 µM, […]",-40.04%
CN(C)C(=O)CN1CCC2(COCc3cnc(-c4cccnc4)nc32)C1.O=C(O)C(F)(F)F.O=C(O)C(F)(F)F (stereo not given),Percent Effect,"30.3 µM, […]",-72.36%
CN(C)C(=O)c1n[nH]c2c1CN(CC1CCCCC1)C2.O=C(O)C(F)(F)F.O=C(O)C(F)(F)F,Percent Effect,"30.3 µM, […]",-36.34%
N#Cc1c(Cl)nsc1N1CCN(CC2CC2)CC1,Percent Effect,"30.3 µM, […]",-23.59%
N#Cc1c(Cl)nsc1NCc1ccc(N2CCC(CO)CC2)cc1,Percent Effect,"30 µM, 30.03 µM",-28.26%
CC(=O)N1CCN(C(=O)CCNc2snc(Cl)c2C#N)CC1,Percent Effect,"30 µM, 30.03 µM",-13.74%
CC(=O)N1CCN(CCNc2snc(Cl)c2C#N)CC1,Percent Effect,"30 µM, 30.03 µM",1.028%
CC(C)(C)CCN1CCN(c2snc(Cl)c2C#N)CC1,Percent Effect,"30.3 µM, […]",100.4%
N#Cc1c(Cl)nsc1N1CCN(CC2CCCCC2)CC1,Percent Effect,"30.3 µM, […]",100.2%
CC(C)COCC1CN(C(=O)c2cscn2)Cc2ncn(C)c21.O=C(O)C(F)(F)F (stereo not given),Percent Effect,"30.3 µM, […]",-83.42%
CN(C)CCOCc1cncc2c1CCN(Cc1ccccn1)C2.O=C(O)C(F)(F)F.O=C(O)C(F)(F)F.O=C(O)C(F)(F)F,Percent Effect,"30.3 µM, […]",-28.23%
Cc1nc(CN2CC[C@H]3[C@@H]2CCC(=O)N3c2cnn(C)c2)cs1.O=C(O)C(F)(F)F,Percent Effect,"30.3 µM, […]",-10.95%
Cc1ccc(CN(CCCn2ccnc2)Cc2c[nH]nc2C(C)(C)C)s1.O=C(O)CC(O)(CC(=O)O)C(=O)O,Percent Effect,"30.3 µM, […]",-172%
Cc1ccc(C(NC(=O)C2CC2)c2cccc(S(C)(=O)=O)c2)cc1 (stereo not given),Percent Effect,"30 µM, 30.03 µM",-25.5%
CS(=O)(=O)CCNC(=O)Nc1sc2ccccc2c1Cl,Percent Effect,"30.3 µM, […]",-157.9%
CN(C)C(=O)CCNC(=O)Nc1sc2ccccc2c1Cl,Percent Effect,"30.3 µM, […]",-534.4%
CN(C)CC(C)(O)CNC(=O)Nc1sc2ccccc2c1Cl (stereo not given),Percent Effect,"30.3 µM, […]",103.3%
Cn1nc(COCC2CC2)c2c1CCN(Cc1cccs1)C2.O=C(O)C(F)(F)F,Percent Effect,"30.3 µM, […]",-72.61%
O=C(O)C(F)(F)F.c1cncc(N2CCCn3nnc(COCC4CC4)c3C2)c1,Percent Effect,"30.3 µM, […]",-2.195%
CN(C)CCN1C(=O)CCCC12CCCN(C(=O)c1cc[nH]n1)C2.O=C(O)C(F)(F)F (stereo not given),Percent Effect,"30.3 µM, […]",-2.017%
CCOc1ncccc1CNC(=O)NC(C)Cn1cccn1 (stereo not given),Percent Effect,10 µM,-0.2891%
same,Percent Effect,"30.3 µM, […]",0.8601%
Cc1cc(C)n(C2CCCN(C(=O)c3cccc(F)c3F)C2)n1 (stereo not given),Percent Effect,"30 µM, 30.03 µM",-91.58%
Cc1cc(C)n(C2CCCN(C(=O)c3ccc(F)cc3F)C2)n1 (stereo not given),Percent Effect,"30 µM, 30.03 µM",59.51%
Cc1nc(C)n(C2CCCN(C(=O)c3ccc(F)cc3F)C2)n1 (stereo not given),Percent Effect,"30 µM, 30.03 µM",1.062%
Cn1cc(N2C(=O)CC[C@@H]3[C@H]2CCN3CC2CCOCC2)cn1.O=C(O)C(F)(F)F,Percent Effect,"30.3 µM, […]",-7.648%
CC(=O)N1CCC2(CCN(Cc3ccccn3)C2=O)C1.O=C(O)C(F)(F)F (stereo not given),Percent Effect,"30 µM, 30.03 µM",1.584%
Clc1cccc(N2CCC(NCc3cc[nH]n3)C2)c1 (stereo not given),Percent Effect,"30 µM, 30.03 µM",15.76%
Clc1cc(Cl)cc(CN2CCC(NCc3cc[nH]n3)CC2)c1,Percent Effect,"30.3 µM, […]",90.13%
Clc1cc(Cl)cc(CN2CCC(NCc3ncc[nH]3)CC2)c1,Percent Effect,"30.3 µM, […]",-65.03%
Cc1ccc(CN2CCc3ncc(CNC(=O)C4CCC4)n3CC2)o1.O=C(O)C(F)(F)F,Percent Effect,"30.3 µM, […]",-36.54%
CCC(C)(C)n1nnnc1C(c1cccs1)N1CCc2ccccc2C1 (stereo not given),Percent Effect,"30.3 µM, […]",99.92%
CCC(C)(C)n1nnnc1C(c1cccs1)N1CCCCC1 (stereo not given),Percent Effect,"30.3 µM, […]",13.9%
Cc1noc(C)c1C(=O)NCC(C)N1CCc2ccccc21 (stereo not given),Percent Effect,10 µM,-61.25%
CCC(C)(C)n1nnnc1C(c1cccs1)N1CCc2ccccc21 (stereo not given),Percent Effect,"30.3 µM, […]",72.61%
CCC(CNC(=O)c1ccccn1)N1CCc2ccccc2C1 (stereo not given),Percent Effect,"30 µM, 30.03 µM",-43.95%
COc1ccc(-c2n[nH]c(C)c2CC(=O)N2CCOCC2)cc1,Percent Effect,"30 µM, 30.03 µM",6.943%
CNC(=O)c1cc2c(nc1NCC1CC1)CCN(S(C)(=O)=O)CC2.O=C(O)C(F)(F)F,Percent Effect,"30 µM, 30.03 µM",-3.721%
Cc1csc(C(=O)N2CC[C@H](Oc3cccnc3C)[C@@H](O)CC2)c1,Percent Effect,"30.3 µM, […]",-24.66%
COc1ccc(CN2CCn3cccc3C2C)cc1F (stereo not given),Percent Effect,"30 µM, 30.03 µM",11.74%
N#Cc1cccc(CN2C(=O)c3ccccc3CS2(=O)=O)c1,Percent Effect,"30 µM, 30.03 µM",-36.86%
N#Cc1cccc(CN2C(=O)C3(CCNCC3)Nc3ccccc32)c1,Percent Effect,"30 µM, 30.03 µM",83.34%
C=Cc1ccc(CN2C(=O)C3(CCNCC3)Nc3ccccc32)cc1,Percent Effect,"30 µM, 30.03 µM",-41.13%
NC(=O)c1ccc(CN2C(=O)C3(CCNCC3)Nc3ccccc32)cc1,Percent Effect,"30 µM, 30.03 µM",8.328%
CN1CC2(CCN(Cc3cccc(C#N)c3)CC2)CC1=O,Percent Effect,"30 µM, 30.03 µM",-2.169%
CC(C)c1ccc(CN2C(=O)C3(CCNCC3)Nc3ccccc32)cc1,Percent Effect,"30 µM, 30.03 µM",101.9%
O=C(O)C(F)(F)F.O=C(O)C(F)(F)F.c1cc(CN2Cc3nccn3CC(Cn3cncn3)C2)ccn1 (stereo not given),Percent Effect,"30 µM, 30.03 µM",-13.09%
CNC(=O)CN1CCc2c(CNc3nccs3)n[nH]c2C1.O=C(O)C(F)(F)F,Percent Effect,"30 µM, 30.03 µM",-11.16%
Cc1cc(N(C)CC2COc3ccccc3O2)nc(C)n1 (stereo not given),Percent Effect,"30.3 µM, […]",-13.97%
Cc1cc(N(C)CC2COc3ccccc3O2)nc(N)n1 (stereo not given),Percent Effect,"30.3 µM, […]",-9.48%
CCN1CC(CN(C)c2cc(C)nc(N)n2)Oc2ccccc21 (stereo not given),Percent Effect,"30.3 µM, […]",98.13%
CC(C)CS(=O)(=O)N1C[C@H]2C[C@H](C(=O)Nc3cccnc3)[C@@H](C1)O2,Percent Effect,"30 µM, 30.03 µM",-5.396%
COCCO[C@H]1CCN(c2ccc(C)nn2)[C@H]1Cc1cccnc1.O=C(O)C(F)(F)F.O=C(O)C(F)(F)F,Percent Effect,"30.3 µM, […]",-12.33%
Fc1cccc(CN2C[C@@H]3COC[C@]3(COCc3ccncc3)C2)c1.O=C(O)C(F)(F)F.O=C(O)C(F)(F)F,Percent Effect,"30 µM, 30.03 µM",-8.118%
COc1ccccc1CN1C[C@@H]2COC[C@]2(COCc2ccncc2)C1.O=C(O)C(F)(F)F.O=C(O)C(F)(F)F,Percent Effect,"30 µM, 30.03 µM",59.56%
COc1cc(N2C[C@@H]3COC[C@]3(COCc3ccccn3)C2)ncn1.O=C(O)C(F)(F)F.O=C(O)C(F)(F)F,Percent Effect,"30 µM, 30.03 µM",-23.44%
COc1cc(N2C[C@@H]3COC[C@]3(COc3ncccc3F)C2)ncn1.O=C(O)C(F)(F)F.O=C(O)C(F)(F)F,Percent Effect,"30 µM, 30.03 µM",51.8%
COc1cc(N2C[C@@H]3COC[C@]3(COc3ccccn3)C2)ncn1.O=C(O)C(F)(F)F.O=C(O)C(F)(F)F,Percent Effect,"30.3 µM, […]",-11.8%
COc1ccccc1CN1C[C@@H]2COC[C@]2(COc2cccnc2)C1.O=C(O)C(F)(F)F.O=C(O)C(F)(F)F,Percent Effect,"30 µM, 30.03 µM",-13.45%
N#CC1(C(=O)N2C[C@H]3CC[C@@H]2CN(Cc2cscn2)C3)CCOCC1,Percent Effect,"30 µM, 30.03 µM",-52.3%
Cc1nn(C)c(C)c1C1CCCN1CC(=O)Nc1nccs1 (stereo not given),Percent Effect,"30.3 µM, […]",-4.403%
CNC(=O)[C@@H]1C[C@H]2CN(Cc3csc(C)n3)C[C@H]2N1C(C)C.O=C(O)C(F)(F)F.O=C(O)C(F)(F)F,Percent Effect,"30.3 µM, […]",4.031%
Cc1nc(C(=O)N2CCN(c3ccc(Cl)c(Cl)c3)CC2)cs1,Percent Effect,"30.3 µM, […]",12.74%
Cc1nccc([C@H]2C[C@@H]3CCN(S(C)(=O)=O)C[C@H]3O2)n1,Percent Effect,"30.3 µM, […]",-74.86%
Cc1nccc([C@H]2C[C@@H]3CCN(S(=O)(=O)C4CC4)C[C@H]3O2)n1,Percent Effect,"30.3 µM, […]",-36.22%
Cc1nccc([C@@H]2C[C@@H]3CCN(S(C)(=O)=O)C[C@H]3O2)n1,Percent Effect,"30 µM, 30.03 µM",53.53%
CCNC(=O)Nc1ccc(N2CCC(OC)CC2)c(C(F)(F)F)c1,Percent Effect,"30 µM, 30.03 µM",-0.4307%
COc1ccc(CN2CCc3[nH]nc(C(=O)N(C)C)c3C2)cc1.O=C(O)C(F)(F)F,Percent Effect,"30.3 µM, […]",4.36%
COc1ccc(F)c(CN(CCCn2ccnc2)Cc2ccc(C)s2)c1.O=C(O)CC(O)(CC(=O)O)C(=O)O,Percent Effect,"30.3 µM, […]",-24.6%
CN(CC(=O)NC(Cc1ccsc1)c1cccnc1)Cc1cccnc1.Cl (stereo not given),Percent Effect,"30.3 µM, […]",-0.9311%
CC(C)c1nnc(CN(C)C(c2ccc(F)cc2)c2cccnc2)o1 (stereo not given),Percent Effect,"30 µM, 30.03 µM",-53.44%
CN(Cc1nnc(C2CC2)o1)C(c1ccc(F)cc1)c1cccnc1 (stereo not given),Percent Effect,"30 µM, 30.03 µM",-93.52%
CC(C)c1noc(CN(C)C(c2ccc(F)cc2)c2cccnc2)n1 (stereo not given),Percent Effect,"30 µM, 30.03 µM",70.75%
Cc1noc(NCc2cn(C)nc2-c2ccncc2)n1,Percent Effect,"30 µM, 30.03 µM",-13.42%
COCc1cc(NCc2cc(F)ccc2F)n2nccc2n1,Percent Effect,"30 µM, 30.03 µM",-36.1%
Cc1noc(NCc2ccc(F)cc2F)n1,Percent Effect,"30.3 µM, […]",72.2%
CC(C)(C)c1nnc(NCc2ccc(F)cc2)o1,Percent Effect,"30 µM, 30.03 µM",-100%
Cc1noc(NCc2cc(F)ccc2F)n1,Percent Effect,"30.3 µM, […]",50.55%
Cc1nnc(NCc2ccc(F)cc2)o1,Percent Effect,"30 µM, 30.03 µM",-52.4%
Cc1noc(CS(=O)(=O)c2cc(F)ccc2F)n1,Percent Effect,"30.3 µM, […]",-4.369%
Cc1noc(NCc2ccc(F)cc2)n1,Percent Effect,"30.3 µM, […]",55.37%
Cc1noc(NCc2cn(C)nc2-c2cccnc2)n1,Percent Effect,"30 µM, 30.03 µM",-14.18%
Cc1occc1C(=O)N1CCc2c(CNS(C)(=O)=O)cncc2C1.Cl,Percent Effect,"30.3 µM, […]",-7.203%
CN(C)C[C@]12COC[C@H]1CN(C(=O)Cc1ccc3c(c1)OCO3)C2.O=C(O)C(F)(F)F,Percent Effect,"30 µM, 30.03 µM",24.04%
Cn1ncc2c(NC3CCSC3)nc(-c3ccncc3)nc21 (stereo not given),Percent Effect,"30.3 µM, […]",38.84%
CC(=O)N1CCN(Cc2cccs2)CC2(CC(=O)N(C)C2)C1.O=C(O)C(F)(F)F (stereo not given),Percent Effect,"30.3 µM, […]",-45.81%
CN1CC(=O)N(c2ccsc2)CC12CCN(C(=O)c1cccn1C)C2.O=C(O)C(F)(F)F (stereo not given),Percent Effect,"30 µM, 30.03 µM",-33.31%
Cc1noc([C@@H]2CCO[C@@H]3CCN(Cc4ccc(C)s4)C[C@@H]32)n1.O=C(O)C(F)(F)F,Percent Effect,"30 µM, 30.03 µM",1.711%
O=C(O)C(F)(F)F.O=C(O)c1c(-c2cncnc2)ncc2c1CCN(CC1CCOC1)C2 (stereo not given),Percent Effect,"30.3 µM, […]",-18.52%
CCn1ncc2c1C(COCC1CC1)CN(c1ccncn1)C2.O=C(O)C(F)(F)F.O=C(O)C(F)(F)F (stereo not given),Percent Effect,"30 µM, 30.03 µM",-5.077%

# Reference: ChEMBL document CHEMBL3988442, “University of Dundee, Small-Polar-MMV Screening Library” (2021)
